# Bioassay records: PubChem, National Center for Advancing Translational Sciences (NCATS)
# 12-hLO inh = inhibitors of human 12-lipoxygenase (ALOX12); P18054; purified 12-hLO, xylenol orange hydroperoxide absorbance; Potency, µM (highest dose often 57.1 µM), for inactives: at the top dose activity change, negative = inhibition, usual class: inhibitors; 150,000 compounds, 0.12% hits; further: potency means the concentration at half of the fitted maximal effect; nearly all actives have a fitted effect of over 55% in size
# Target sequence (P18054 whole entry, looked up): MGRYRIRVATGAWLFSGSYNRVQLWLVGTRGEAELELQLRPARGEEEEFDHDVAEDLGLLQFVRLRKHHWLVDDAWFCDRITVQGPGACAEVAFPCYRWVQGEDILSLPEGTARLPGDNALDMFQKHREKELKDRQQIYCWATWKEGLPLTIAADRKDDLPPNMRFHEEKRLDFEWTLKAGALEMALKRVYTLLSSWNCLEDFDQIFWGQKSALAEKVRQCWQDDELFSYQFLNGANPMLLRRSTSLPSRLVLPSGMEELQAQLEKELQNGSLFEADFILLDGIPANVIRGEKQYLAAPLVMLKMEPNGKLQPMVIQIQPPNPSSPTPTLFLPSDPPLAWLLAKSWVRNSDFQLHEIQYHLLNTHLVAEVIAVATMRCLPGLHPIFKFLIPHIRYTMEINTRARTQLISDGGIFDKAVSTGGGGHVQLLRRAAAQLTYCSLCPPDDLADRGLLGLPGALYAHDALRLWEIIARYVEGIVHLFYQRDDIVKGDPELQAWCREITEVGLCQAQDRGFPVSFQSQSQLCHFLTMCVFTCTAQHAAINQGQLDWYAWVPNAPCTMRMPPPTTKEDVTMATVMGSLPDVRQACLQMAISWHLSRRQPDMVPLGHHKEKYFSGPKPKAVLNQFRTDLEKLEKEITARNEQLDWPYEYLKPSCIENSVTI
#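 Purified human 12hLO (150 nM final) was preincubated with compounds for 15 min at room temperature in 25 mM Hepes pH 7.0, 0.01% Triton X-100, then reacted with 40 uM arachidonic acid for 30 min. Hydroperoxide was detected with ferrous iron/xylenol orange.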
# IMPase Li cell = IMPase inhibition in cells with lithium potentiation; 210,000 compounds, 0.35% hits; Potency, µM (titrated, usually from 59.4 µM), without a hit: at the highest dose activity, negative = IMPase inhibition, usual class: inhibitors; CHO-M1 cells, IP1 TR-FRET (IP-One), carbachol + lithium;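 further: IP1 builds up when IMPase is blocked and the TR-FRET signal falls; potency means the concentration at half of the fitted maximal effect; plate controls were basal vehicle for no effect and high inhibitor control for full effect; nearly all actives have a fitted effect of over 50% in size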
#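 Lithium-sensitised IP1 accumulation assay; M1-expressing CHO cells treated 30 min at 37C with compound. Competitive antibody detection by time-resolved FRET followed a 10 min room-temperature lysis step.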
# PNC inhibitor = blocks assembly of the perinucleolar compartment; PC3M PTB-GFP, PNC prevalence imaging, 16 h; hits give low values; activity change (PNC), negative = inhibition, % at 10 µM; 140,000 compounds, 3.1% hits; AID 2417;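 active means readout at or below -70, meaning at least 70% loss of cells showing the perinucleolar compartment, a nuclear body marking cancer cells; inconclusive means readout between -30 and a set limit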;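 further: plate controls were DMSO wells for no effect and camptothecin positive control wells for full effect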
#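 Compounds are pinned in duplicate onto adhered PC3M cells stably expressing GFP-tagged PTB and incubated 16 h at 37 C. Cells are then fixed, nuclei stained with Hoechst, and PNC-positive cells counted.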
# 15-hLO-2 inh = 15-hLO-2 (ALOX15B) enzyme inhibition | O15296 | purified 15hLO-2, xylenol orange hydroperoxide absorbance | Potency, µM (titrated, usually from 57.1 µM), inactives show top-dose activity change, negative = inhibition, most hits filed as inhibitors | 110,000 compounds, 0.56% hits; further: potency means the concentration at half of the fitted maximal effect; nearly all actives have a fitted effect of over 60% in size
#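 Screening format was qHTS against 50 nM purified 15hLO-2 in Hepes pH 7.5 with detergent. Activity follows hydroperoxide formation from 45 uM arachidonic acid, measured as 573:405 nm absorbance ratio of the ferric-xylenol orange complex.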
# IMPase cell inh = IMPase inhibition in cells. P97697. AID 901. 120,000 tested, under 10 active. CHO-M1 cells, IP1 accumulation, HTRF TR-FRET ratio. inhibition (IP1 accumulation), % at 46.1 µM; active means well fitted curve in the direction sought with a large enough effect in the signal ratio, not every such curve was filed as active; inconclusive means small, poorly fitted or top-dose-only effect, or a change in a side signal; inactive means no such curve, though single readings can be large or run the other way; the % refers to the signal ratio;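 further: cells stimulated with carbachol in lithium chloride buffer; plate controls were DMSO basal wells for no effect and reference inhibitor wells for full effect; higher means more IMPase inhibition seen as more IP1 and lower FRET ratio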
#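 In this qHTS, compounds (final up to 46 uM) act on CHO-M1 cells that are then activated through the M1 receptor with carbachol, in pH 7.4 buffer containing 50 mM LiCl, for 30 min. IP1 accumulation is quantified by the IP-One immunoassay.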
# Numbers without * were called inactive; ? = inconclusive; / = no result shown; [ ] = another dose, or the depositor's remark. Shown is part of a subset that was picked to be rich in hits. Unless noted, the call rests on the fitted dose curve; in most records, active means well fitted curve in the direction sought with a large enough effect; inconclusive means small, poorly fitted or top-dose-only effect, or another doubt; inactive means no such curve, though single readings can be large; an effect the other way counts as inactive or inconclusive. Unless noted, on the % scale 0 is the no-effect control and ±100 the full control effect.
SMILES,12-hLO inh,IMPase Li cell,PNC inhibitor,15-hLO-2 inh,IMPase cell inh
O=C(N/N=C/c1c[nH]c2ccccc12)c1[nH]c2ccc(Br)cc2c1-c1ccccc1,-8.0%,11.6%,-112.3*,/,-0.5
CC(=O)Nc1cccc(NC(=O)c2cc(-c3cccnc3)nc3ccc(Br)cc23)c1,7.3%,11.2µM*,38.8,11.1%,-19.6
COC(=O)CC1[C@@]2(C)C[C@]34OC5(C)OC6(C7CC(=O)OC(c8ccoc8)[C@]7(C)CCC6(O5)[C@]13C)C(OC(C)=O)[C@]4(OC(C)=O)C2OC(C)=O (stereo not given in full),-1.3%,9.9%,/,-6.1%,/
CC1CCCCN1C(=O)CSc1nc2cc3c(cc2c(=O)n1Cc1ccc2c(c1)OCO2)OCO3 (stereo not given),-3.2%,37.5%[38.3 µM],-86.7*,-6.6%,-9.7
Cc1nnc2n1NC(c1ccc(Cl)cc1)C(C(=O)N1CCC(C)CC1)S2 (stereo not given),-2.3%,-0.6%[38.3 µM],-111.6*,0.0%,1.3
COc1ccc(CNc2cc(-c3ccccc3C)ncn2)c(OC)c1,/,25.4%,/,23.3%,/
CC1(C)CC(=O)C(C(c2ccncc2)C2C(=O)CC(C)(C)CC2=O)C(=O)C1,-1.7%,-4.6%[38.3 µM],-86.7*,-0.5%,-4.6
CCN1/C(=C2\OC(=S)N(C)C2=O)C=Cc2ccccc21,/,-7.2%,/,/,/
Cc1ccc(C)c(NC(=O)Nc2cc3c(cc2N2CCCCC2)n(C)c(=O)n3C)c1,/,/,/,/,1.0
CCCCOc1cc(C[C@@H]2CNC(=O)N2)ccc1OC,-4.3%,4.8%,/,20.9%,-8.0
O=C(CN(Cc1ccccc1)S(=O)(=O)c1ccccc1)N1CCOCC1,1.1%,-1.4%[38.3 µM],-101.4*,17.7%,1.2
Cc1cc(N2CCCC2)n2nc(C)nc2n1,-0.4%,2.3%,-84.2*,/,/
CC1C(=O)OC2CC34C5CC(C(C)(C)C)C36C(OC(=O)C6O)OC4(C(=O)O5)C21O (stereo not given),-5.2%,5.7%,/,-5.2%,-3.0
C#CCn1c(=NC(=O)c2ccc(S(=O)(=O)N3CCc4ccccc4C3)cc2)sc2cc(S(N)(=O)=O)ccc21,-1.0%,?,-134.0*,/,/
O=C(Nc1ccc(OCc2ccccc2)cc1)c1cccnc1,0.6%,27.5%[38.3 µM],-112.1*,4.5%,8.3
O=C(O)CN(CCN(CC(=O)O)CC(=O)O)CC(=O)O.[Cu],1.5%[11.4 µM],-2.7%,/,-13.4%[11.4 µM],/
COc1ccc(N2CCN(Cc3nnc(-c4cccc(Br)c4)o3)CC2)cc1,/,/,/,/,-2.5
CCN1CCN(C(=O)c2cc(-c3cccnc3)nc3ccc(Br)cc23)CC1,0.8%,12.6µM*,-106.8*,10.5%,-15.6
CN(C)c1nc(-c2ccc3c(c2)OCO3)nc2ccccc12,/,13.2%,/,-15.6%,/
Cc1ccc(-n2ncc3c(=O)n(CC(=O)NCc4ccco4)cnc32)cc1,1.8%,-5.0%,-100.0*,/,-2.2
O=C(NCc1ccc(Cl)cc1)c1cccc(NC(=O)c2ccccc2)c1,-3.3%,4.8%,-100.0*,/,/
Cc1nnn(C23CC4CC(CC(C(=O)NN)(C4)C2)C3)n1,-4.3%,4.0%,-113.8*,/,/
CC1(C)CC(=O)C(C(c2cccc([N+](=O)[O-])c2)C2C(=O)CC(C)(C)CC2=O)C(=O)C1,-3.2%,0.8%,?,/,/
O=C1CC(Nc2ccccc2)C(=O)N1c1ccc(N2CCOCC2)cc1 (stereo not given),4.7%,-9.6%[38.3 µM],-104.4*,-8.7%,1.3
Cc1ccccc1Cn1cnc2ccccc21,/,5.7%,/,/,/
SMILES,12-hLO inh,IMPase Li cell,PNC inhibitor,15-hLO-2 inh,IMPase cell inh
N#Cc1c(NC(=O)CCC(=O)O)ccc2ccccc12,5.1%[11.4 µM],9.7%,/,0.5%[11.4 µM],/
O=C(CSc1nnnn1-c1ccccc1)N1CCc2ccccc2C1,-6.0%,17.6%[38.3 µM],-24.7,-5.6%,0.6
COc1ccc(C2C(C(=O)N3CCN(c4ccccc4)CC3)c3ccccc3C(=O)N2C)cc1OC (stereo not given),-4.2%,-1.9%,34.9,-3.3%,-2.2
Cc1nnc(N2C(=O)c3cccc4cccc(c34)C2=O)s1,5.2%,-9.6%[38.3 µM],-111.1*,2.6%,2.9
O=C(CNc1ccccc1)N/N=C/c1c[nH]c2ccccc12,-0.6%,-2.0%,-119.3*,/,?
COc1ccc(/C(C)=N/NS(=O)(=O)c2ccccc2)c(OC)c1,/,-15.7%,/,/,/
O=S(=O)(c1ccccc1)N1CCC2(CCN(c3cccc(-c4ccccc4)c3)CC2)CC1,-4.6%,1.1%,/,-0.6%,/
Cc1cc(NC(=O)CCS(=O)(=O)c2nc(-c3ccccc3)cc(C(F)(F)F)n2)no1,-5.0%,37.1%[38.3 µM],34.5,-8.1%,9.3
FC(F)(F)c1cccc(N2CCN(Cc3nnc(-c4ccc5c(c4)OCO5)o3)CC2)c1,/,/,/,/,11.7
O=C1C(c2[nH]c3ccc(S(=O)(=O)O)cc3c2O)=Nc2ccc(S(=O)(=O)O)cc21,1.8%[0.00818 µM],154.1%,/,-0.7%[0.0915 µM],/
COc1ccc(F)cc1S(=O)(=O)Nc1ccccc1C(=O)O,-1.0%,/,/,/,/
CCCCCCCCCCCCCCCCCC(=O)OC(CC(=O)O)C[N+](C)(C)C (stereo not given),/,37.1%,/,/,/
COC(=O)c1cc(Br)c(=O)n(-c2nccs2)c1,-2.6%,10µM*,27.4,6.4%,?
COc1ccc(S(=O)(=O)NCC(c2cccnc2)N2CCN(C)CC2)cc1C (stereo not given),1.5%,-3.0%,23.8,/,-3.3
Nc1cc(-c2ccccc2)ccc1O,?,23.5%[38.3 µM],17.5,12.6µM*,0.1
CCOC(=O)c1[nH]c2c(c1C)C(=O)CC(c1ccc(OCC)c(OC)c1)C2 (stereo not given),1.9%,23.9%[38.3 µM],-5.8,10.0%,5.3
CC(C)Oc1cccc(C(=O)NC(=S)Nc2cccnc2)c1,-3.4%,9.2%,-12.8,/,9.8
CN(C)c1ncc2nc(-c3ccc(Cl)cc3)c(=O)n(-c3ccccc3)c2n1,/,2.82µM*,/,4.0%,/
CC1(C)N=C(N)N=C(N)N1c1cccc(OCc2cccc([N+](=O)[O-])c2)c1,-2.3%[11.4 µM],-1.0%,/,14.3%[11.4 µM],/
COc1ccc(NC(=O)C2CCN(Cc3cnn(-c4ccccc4)c3-n3cccc3)CC2)cc1OC,-10.2%,10.5%[38.3 µM],-8.4,42.9%,16.8
Cc1ccc(Nc2nc(CSc3nnc(-c4ccccc4)n3C)cs2)cc1,-4.4%,14.7%,?,/,/
CC(C)C(c1nnnn1Cc1ccc2c(c1)OCO2)N1CCN(c2ccccc2)CC1 (stereo not given),-5.0%,18.6%[38.3 µM],9.0,-9.3%,3.8
O=C(COc1ccc(-c2nnco2)cc1)N1CCN(S(=O)(=O)c2ccccc2)CC1,-0.7%,-4.4%[38.3 µM],-81.4*,4.3%,8.5
O=S(NCc1ccco1)C12CC3CC(CC(C3)C1)C2 (stereo not given),-6.7%,-0.9%,-100.0*,/,-12.5
CCC1(C)Cc2c(sc3nn[nH]c(=O)c23)CO1 (stereo not given),-5.3%,16.8%[38.3 µM],19.1,-13.4%,-5.6
O=C(O)C1CCC(Cn2c(SCc3cc(=O)n4cc(Br)ccc4n3)nc3ccsc3c2=O)CC1 (stereo not given),/,10µM*,/,/,/
CCCCN(CCCC)CC(O)COc1ccccc1C(=O)Nc1ccccc1 (stereo not given),/,11.8%,/,/,/
COc1cccc(-c2nc(NCC3CCCO3)c3ccccc3n2)c1O (stereo not given),-1.9%,14.1µM*,27.6,-7.6%,2.2
CN1c2ccccc2N(C)C1(C)c1cccc2ccccc12,-23.1%,18.5%,?,/,-1.6
